The text below walks through data of PubChem BioAssay (NCATS).

SMILES strings stand for the structures. Inconclusive results are not listed. Where a call stands in place of a potency, no number is given. Active and inactive are the calls of the source. Calls come from the whole dose curve.
Potency is the fitted concentration of half-maximal effect.

The test can be described thus: qHTS assay for small molecule disruptors of the mitochondrial membrane potential - 5 hr assay (AID 651755). Note: nearly all actives have a fitted effect of over 40% in size. Conditions: JC-1-type ratio dye; series mostly up to 92.2 µM. The source says:
National Center for Advancing Translational Sciences [NCATS]
NIH Chemical Genomics Center [NCGC]
National Institutes of Environmental Health Sciences [NIEHS]
National Toxicology Program [NTP]
Mitochondrial membrane potential (MMP), one of the parameters for mitochondrial function, is generated by mitochondrial electron transport chain that creates an electrochemical gradient by a series of redox reactions. This gradient drives the synthesis of ATP, a crucial molecule for various cellular processes. Measuring MMP in living cells is commonly used to assess the effect of chemicals on mitochondrial function. […] The dye accumulates in the mitochondria of healthy cells as aggregates, with red fluorescence. The mitochondrial potential collapses and the dye can no longer accumulate in the mitochondria and remains in the cytoplasm in monomers, with green fluorescence.
2,000 HepG2 cells in 5 uL/well were dispensed into black, clear-bottom 1536-well plates using a Multidrop Combi (Thermo Scientific) dispenser. The assay plates were incubated overnight at 37C to allow cells to attach to the wells, followed by the transfer of 23 nL compound or DMSO vehicle by a pin tool (Kalypsys). The plates were incubated for 5 hr at 37C and 5% CO2, followed by the addition of 5 uL of 2X Mito-MPS dye (BD Biosciences) into each well using Flying Reagent Dispenser (Aurora Discovery) and then following 30 min incubation at 37C. Fluorescence intensity (490nm excitation and 535nm emission for monomers; and 540nm excitation and 590nm emissions for aggregates) was measured using an Envision plate reader.
For `NC(=O)/N=N/C(N)=O`, the Potency result was “inactive”.
In the case of `CC(C)=CCl`, the Potency entry was “inactive”.
`COC(=O)CS`: the Potency entry is “inactive”.
`O=C1CCC(=O)O1`: the Potency result was “inactive”.
Turning to `NC(=O)c1cccc([N+](=O)[O-])c1`, the Potency result is “inactive”.
In the case of `CCC(C)(C)C`, the Potency entry was “inactive”.
Take `Clc1cc(Cl)cc(Cl)c1`: the Potency result is “inactive”.
Consider `CCCCC(CC)C(=O)O` (stereo not given), for which the Potency result was “inactive”.
In the case of `O=C(O)c1ccccc1C(=O)O`, the Potency entry is “inactive”.
As to `O=CNc1ccccc1`, the Potency entry is “inactive”.
On to `Cc1cc(C)c(N)cc1C`, for which the Potency result was “inactive”.
As for `Cc1ccc(C)cc1`, the Potency result was “inactive”.
With `CC(C)N(C)C`, the Potency result is “inactive”.
As for `Cc1cccc(C(=O)O)c1`, the Potency result was “inactive”.
Consider `CC/C=C/C#N`, for which the Potency entry was “inactive”.
As for `Cc1ccc([N+](=O)[O-])c(N)c1`, the Potency entry was “inactive”.
Turning to `c1ccc(Nc2ccccc2)cc1`, the Potency result was “inactive”.
In the case of `CCN(CC)c1cccc(O)c1` it was “inactive”; in that of `CCCOCC(C)OCC(C)O` (stereo not given), “inactive”; in that of `CC1=C(/C=C/C(C)=C/C=C/C(C)=C\C=O)C(C)(C)CCC1`, “inactive”.
For `c1ccc2c(c1)Oc1ccccc1S2`, the Potency result is “inactive”.
In the case of `CCOCC(=O)O` it was “inactive”; in that of `O=[N+]([O-])c1cccc(C(F)(F)F)c1`, “inactive”.
For the compound `CCCCC/C=C/C=C/C=O`, the Potency entry was “inactive”.
In the case of `CCC(C)(C)C(=O)O` it was “inactive”; in that of `Nc1cccc([N+](=O)[O-])c1`, “inactive”.
In the case of `Nc1cc(Cl)c([N+](=O)[O-])cc1O` it was 33.5 µM (active).
In the case of `C=C(C)OC(C)=O` it was “inactive”; in that of `O=[N+]([O-])c1cccc(Cl)c1`, “inactive”.
Regarding `CC(C)Nc1ccccc1`, the Potency result was “inactive”.
`CC(O)CC(C)O` (stereo not given): the Potency result is “inactive”.
Turning to `CN(C)c1cccc(O)c1`, the Potency result is “inactive”.
Under `ClC/C=C/CCl` stands “inactive”.
In the case of `CC(C)C(C)C` it was “inactive”.
Turning to `CCCCC(CC)COCC1CO1` (stereo not given), the Potency entry was “inactive”.
In the case of `Cc1ccccc1C(=O)O`, the Potency result was “inactive”.
In the case of `CC(C)(C)OC=O` it was “inactive”.
In the case of `CC(C)N=C=NC(C)C`, the Potency entry was “inactive”.
In the case of `Cc1cc(C(=O)O)ccc1[N+](=O)[O-]` it was “inactive”; in that of `C=C(C)C(=O)OCCCCCCCCCC`, “inactive”.
